Measured values taken from PubChem BioAssay (NCATS).
“And” between values parts separate entries of the source, which are not always exact repeats. Equal values may be shown once. Results filed as inconclusive are left out. A call without a number means that no potency is given here. Values without a mark were called inactive. The source made the active and inactive calls. Calls follow the shape of the dose curve; as a rule, active = well fitted inhibition curve with a large enough effect; inconclusive = small, poorly fitted or top-dose-only effect; inactive = flat fitted curve, though single readings scatter.

Key:
PAD = assay: qHTS profiling for inhibitors of Plasmodium falciparum proliferation (AID 504749); also: potency is read from the fitted curve at half-maximal effect; details: P. falciparum in erythrocytes, SYBR Green DNA, 72 h; series mostly up to 28.7 µM
In short: (§1)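 Each compound contacts P. falciparum-infected red blood cells for 72 h at 37 C; lysis buffer (Tris, EDTA, saponin, Triton X, SYBR Green I) is added and fluorescence measured next morning; values normalized to controls.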

PC26 = assay: as above; details: P. falciparum in erythrocytes, SYBR Green DNA, 72 h; series mostly up to 28.7 µM
In short: as §1

PC49 = assay: as above; details: P. falciparum in erythrocytes, SYBR Green DNA, 72 h; series mostly up to 28.7 µM
In short: as §1

SC27B = assay: as above; details: P. falciparum in erythrocytes, SYBR Green DNA, 72 h; series mostly up to 28.7 µM
In short: as §1

TAB113 = assay: as above; details: P. falciparum in erythrocytes, SYBR Green DNA, 72 h; series mostly up to 28.7 µM
In short: as §1

TAB165 = assay: as above; details: P. falciparum in erythrocytes, SYBR Green DNA, 72 h; series mostly up to 28.7 µM
In short: as §1

KB-3-1 = assay: Cytotoxic Profiling of Annotated Libraries Using Quantitative High-Throughput Screening (AID 1296008); details: Five cell lines viability, CellTiter-Glo ATP luminescence, 48-72 h; max response: active compounds read low
In short: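 Cells exposed to compounds for 48 or 72 hr at 37 degrees Celsius. Viability read as ATP-coupled luminescence with CellTiter-Glo after 10 min at room temperature.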

PC15 = assay: qHTS profiling for inhibitors of Plasmodium falciparum proliferation (AID 504749); also: potency is read from the fitted curve at half-maximal effect; details: P. falciparum in erythrocytes, SYBR Green DNA, 72 h; series mostly up to 28.7 µM
In short: as §1

TAB109 = assay: as above; details: P. falciparum in erythrocytes, SYBR Green DNA, 72 h; series mostly up to 28.7 µM
In short: as §1

W2 = assay: as above; details: P. falciparum in erythrocytes, SYBR Green DNA, 72 h; series mostly up to 28.7 µM
In short: as §1
Also: nearly all actives have a fitted effect of over 60% in size.

| SMILES | Potency (PAD) | Potency (PC26) | Potency (PC49) | Potency (SC27B) | Potency (TAB113) | Potency (TAB165) | max response (KB-3-1) | Potency (PC15) | Potency (TAB109) | Potency (W2) |
| --- | --- | --- | --- | --- | --- | --- | --- | --- | --- | --- |
| CC(C)NCC(O)COc1ccccc1-n1cccc1 (centres undefined) | inactive | inactive | inactive | inactive | inactive | inactive | 24.4% | – | – | – |
| OCCOCCOCCO | inactive | – | inactive | inactive | inactive | inactive | -12.6% | inactive | inactive | inactive |
| O.O.O.O.O.O.O.O=S(=O)([O-])[O-].[Co+2] | inactive | – | 7.94 µM (active) | 7.94 µM (active) | 6.31 µM (active) | 10 µM (active) | -0.614% | inactive | 7.94 µM (active) | 5.36 µM (active) |
| CN(C)C(=O)CCSC(SCCC(=O)O)c1cccc(/C=C/c2ccc3ccc(Cl)cc3n2)c1 (centres undefined) | 11.2 µM (active) | – | inactive | – | – | – | -15.2% | inactive | – | 7.57 µM (active) |
| NC(=S)N=Nc1ccc(NN=C(N)N)cc1 | 11.2 µM (active) | – | – | 11.2 µM (active) | – | 7.94 µM (active) | -12.2% | 8.91 µM (active) | 11.2 µM (active) | 1.69 µM (active) |
| CN(C)CCOc1ccc(/C(=C(/CCCl)c2ccccc2)c2ccccc2)cc1 | inactive | inactive | inactive | inactive | inactive | inactive | -3.21% | – | inactive | inactive |
| Cc1cc2nc3c(=O)[nH]c(=O)nc-3n(C[C@H](O)[C@H](O)[C@H](O)COP(=O)(O)OP(=O)(O)OC[C@H]3O[C@@H](n4cnc5c(N)ncnc54)[C@H](O)[C@@H]3O)c2cc1C | inactive | – | inactive | inactive | inactive | inactive | -11% | inactive | inactive | inactive |
| O=C(CCCN1CCN2CCCC2C1)c1ccc(F)cc1 (centres undefined) | inactive | inactive | inactive | inactive | – | – | 3.11% | inactive | – | 6.01 µM (active) |
| CSCCC(N)C(=O)O (centres undefined) | inactive | – | inactive | inactive | inactive | inactive | 3.08% | inactive | inactive | inactive |
| CNC(=O)c1c(I)c(C(=O)NCC(=O)Nc2c(I)c(C(=O)O)c(I)c(C(=O)NCCO)c2I)c(I)c(N(C)C(C)=O)c1I | inactive | inactive | inactive | inactive | inactive | inactive | 10% | inactive | – | inactive |
| CC(C)C1=CC2=CC[C@@H]3[C@](C)(CCC[C@@]3(C)C(=O)O)[C@H]2CC1 | inactive | – | inactive | inactive | inactive | inactive | -11.9% | inactive | inactive | inactive |
| c1ccc2c(c1)Sc1ccccc1N2CCN1CCCC1 | 7.94 µM (active) | 12 µM (active) | – | 8.91 µM (active) | 5.01 µM (active) | 7.08 µM (active) | -12.7% | 11.2 µM (active) | 8.91 µM (active) | 1.69 µM (active) |
| Cc1c(C)c2c(c(C)c1OC(=O)CCC(=O)O)CC[C@@](C)(CCC[C@H](C)CCC[C@H](C)CCCC(C)C)O2 | inactive | inactive | inactive | inactive | inactive | inactive | 3.34% | – | inactive | – |
| O=C(O)CCC/C=C\C[C@@H]1[C@@H](/C=C/[C@@H](O)COc2cccc(C(F)(F)F)c2)[C@H](O)C[C@@H]1O | inactive | – | inactive | inactive | inactive | inactive | -14.2% | inactive | inactive | – |
| O=C1N=C2SCCN2C(=O)C1Cc1ccc(Cl)cc1 (centres undefined) | inactive | – | inactive | inactive | inactive | inactive | -9% | inactive | inactive | inactive |
| CN1CCc2c(c3ccccc3n2Cc2ccccc2)C1 | inactive | – | inactive | inactive | inactive | – | 8.09% | inactive | inactive | 2.56 µM (active) |
| Cn1c(O)c(N=NC(N)=S)c2ccccc21 | – | inactive | inactive | – | – | – | 8.19% | inactive | – | – |
| N#Cc1ccc2c(c1)N(CCCN1CCC(O)CC1)c1ccccc1S2 | – | – | inactive | – | – | – | 1.4% | – | – | 4.26 µM (active) |
| C[C@H]1O[C@@H](O[C@H]2[C@@H](O)C[C@H](O[C@H]3[C@@H](O)C[C@H](O[C@H]4CC[C@@]5(C)[C@H](CC[C@@H]6[C@@H]5C[C@@H](O)[C@]5(C)[C@@H](C7=CC(=O)OC7)CC[C@]65O)C4)O[C@@H]3C)O[C@@H]2C)C[C@H](O)[C@@H]1O | inactive | – | inactive | inactive | inactive | inactive | – | – | inactive | – |
| OCc1ccccc1 | – | – | – | – | – | – | 7.88% | 10 µM (active) | – | 5.36 µM (active) |

| SMILES | Potency (PAD) | Potency (PC26) | Potency (PC49) | Potency (SC27B) | Potency (TAB113) | Potency (TAB165) | max response (KB-3-1) | Potency (PC15) | Potency (TAB109) | Potency (W2) |
| --- | --- | --- | --- | --- | --- | --- | --- | --- | --- | --- |
| CNC(=O)[C@H](Cc1c[nH]c2ccccc12)NC(=O)[C@@H](CC(=O)NO)CC(C)C | – | inactive | inactive | inactive | inactive | – | -8.09% | inactive | – | 15.1 µM (active) |
| O=P(O)(O)OP(=O)(O)O | – | – | inactive | – | – | – | -8.71% | inactive | inactive | 13.5 µM (active) |
| CCN(CC)CCC(=O)N1c2ccccc2Sc2ccc(Cl)cc21 | – | – | 11.2 µM (active) | – | – | – | 24.4% | – | – | 3.38 µM (active) |
| O=C(OC1C[C@@H]2CC3C[C@H](C1)N2CC3=O)c1c[nH]c2ccccc12 (some centres undefined) | – | – | – | inactive | inactive | – | -14.8% | – | – | – |
| O=C(c1cc2ccccc2o1)N1CCN(Cc2ccccc2)CC1 | – | – | inactive | – | – | 11.2 µM (active) | -3.18% | inactive | 8.91 µM (active) | – |
| CC(=O)c1ccc2c(c1)N(CCCN1CCN(CCO)CC1)c1ccccc1S2 | – | 7.57 µM (active) | 11.2 µM (active) | – | – | 11.2 µM (active) | 1.1% | 11.2 µM (active) | 7.08 µM (active) | 5.36 µM (active) |
| NCCN | inactive | inactive | inactive | inactive | inactive | inactive | – | inactive | inactive | inactive |
| Oc1cccc(O)c1O | – | – | inactive | inactive | inactive | – | 0.0163% | – | inactive | – |
| CCCCCCCCCCCCCCCCOCCOCCOCCOCCOCCOCCOCCOCCOCCOCCOCCOCCOCCOCCOCCOCCOCCOCCOCCOCCO | – | – | 12.6 µM (active) | – | – | 14.1 µM (active) | -16.1% | 11.2 µM (active) | 12.6 µM (active) | 6.75 µM (active) |
| O=C(O[C@H]1CN2CCC1CC2)N1CCc2ccccc2[C@@H]1c1ccccc1 | inactive | – | inactive | inactive | inactive | – | 8.58% | – | inactive | 1.69 µM (active) |
| CN(C)CCC=C1c2ccccc2C(C)(C)c2ccccc21 | – | – | inactive | inactive | – | – | -19.1% | – | – | 3.38 µM (active) |
| CC(C)CCCCCCc1ccc(O)cc1 | – | inactive | inactive | – | – | – | -10.4% | inactive | inactive | – |
| N[C@@H](Cc1cc(I)c(Oc2ccc(O)c(I)c2)c(I)c1)C(=O)O | – | – | inactive | – | – | – | – | – | – | 9.53 µM (active) |
| CC(C)=CCC/C(C)=C/C=C/C(C)=C/C=C/C(C)=C/C=C/C=C(C)/C=C/C=C(C)/C=C/C=C(\C)CCC=C(C)C | – | inactive | – | – | inactive | – | -16.3% | – | inactive | – |
| CO[C@H]1C[C@@H]2CC[C@@H](C)[C@@](O)(O2)C(=O)C(=O)N2CCCC[C@H]2C(=O)O[C@H]([C@H](C)C[C@@H]2CC[C@@H](OC(=O)C(C)(CO)CO)[C@H](OC)C2)CC(=O)[C@H](C)/C=C(\C)[C@@H](O)[C@@H](OC)C(=O)[C@H](C)C[C@H](C)/C=C/C=C/C=C/1C | inactive | inactive | inactive | inactive | inactive | inactive | – | inactive | inactive | inactive |
| NC(N)=O | inactive | inactive | inactive | inactive | inactive | inactive | – | inactive | inactive | inactive |
| CCOC(=O)C1=C(COCCN)NC(C)=C(C(=O)OC)C1c1ccccc1Cl (centres undefined) | inactive | inactive | inactive | inactive | inactive | – | – | inactive | inactive | – |
| CC[C@H]1OC(=O)[C@H](C)[C@@H](O[C@H]2C[C@@](C)(OC)[C@@H](O)[C@H](C)O2)[C@H](C)[C@@H](O[C@@H]2O[C@H](C)C[C@H](N(C)C)[C@H]2O)[C@](C)(O)C[C@@H](C)CN(C)[C@H](C)[C@@H](O)[C@]1(C)O | – | inactive | inactive | – | 12.6 µM (active) | 7.94 µM (active) | -8.69% | – | 1 µM (active) | 0.426 µM (active) |
| CCCC(CCC)C(=O)OC1C[C@H]2CC[C@@H](C1)[N+]2(C)C (some centres undefined) | – | – | inactive | 12.6 µM (active) | – | – | 11.2% and 16.2% | – | – | – |
